Compounds without any hit were thinned out: in the full panel of roughly 83,000, 20% have a hit.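 96-well plates, one dose, 48 hours. Percent growth reported; active if below 10.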 Active and inactive are the calls of the source.
system: NCI-H522 lung; assay: NCI-60 one-dose screen, 48 h (100 = growth as untreated, 0 = no growth, -100 = all killed); conditions: 10 µM unless noted

Row | SMILES | growth
1 | CN(Cc1cnc2nc(N)nc(N)c2n1)c1ccc(C(=O)N[C@@H](CCc2nn[nH]n2)c2nn[nH]n2)cc1 | 40.9% (inactive)
2 | C[C@]12CC[C@@H]3c4cc(OC(F)F)c(O)cc4CC[C@H]3[C@@H]1CC[C@@H]2OS(N)(=O)=O | 26% (inactive)
3 | C[C@H](NC(=O)[C@@H]1CSSC[C@@H](NC(=O)c2nc3ccccc3cc2O)C(=O)NCC(=O)N1C)c1ccccc1 | 24.7% (inactive)
4 | C=CCOC1=CC(=O)c2ccccc2C1=O | 74% (inactive)
5 | O=C(NCCc1ccc(O)c(O)c1)C12CC3CC(CC(C3)C1)C2 | 9.83% (active)
6 | COc1ccc2c(c1)O/C(=C\c1cccc(OCC(=O)Nc3nc4ccccc4s3)c1)C2=O | -60.1% (active)
7 | Cn1c(=O)c2c(nc(Cl)n2CCl)n(C)c1=O | 84.8% (inactive)
8 | Cc1cc(C)c2c(-c3nnc(N)s3)cc(=O)oc2c1 | 101% (inactive)
9 | O=c1[nH][n+](-c2ccc(Cl)cc2)no1 | 59.2% (inactive)
10 | COC1=CC(=O)C[C@@H](C)[C@]12Oc1c(Cl)c(OC)cc(OC)c1C2=O | 80.5% (inactive)
11 | Cc1cc(Cl)nc(NCc2cc(Nc3ccnc4cc(Cl)ccc34)ccc2F)n1 | 45.1% (inactive)
12 | c1ccc2c(c1)nc(CN1CCOCC1)n1cc(N3CCCC3)nc21 | 106% (inactive)
13 | O=Cc1c[nH]c2ccc(-c3csc4ccccc34)cc12 | 41.3% (inactive)
14 | N#C/C(=C\c1ccc2c(c1)OCO2)n1nnc2cc(F)c(F)cc21 | 18.3% (inactive)
15 | N#Cc1c(N2CCNCC2)nc2sc3cc(Cl)c(Cl)cc3n2c1=N | 67.3% (inactive)
16 | CN(C)c1ccc(-c2cc(-c3ccc(Nc4nc(Nc5ccc(Cl)cc5)nc(Nc5ccc(Cl)cc5)n4)cc3)no2)cc1 | 55.9% (inactive)
17 | CNc1ccc(NC)c2c1C(=O)c1ccccc1C2=O | 97.1% (inactive)
18 | NC(=N\N=C/c1ccccc1[N+](=O)[O-])/C(N)=N\N=C/c1ccccc1[N+](=O)[O-] | 89.3% (inactive)
19 | C#Cc1cccc(NC(=O)c2ccc(NC(=O)CCl)cc2)c1 | -51.6% [8.25 µM] (active)
20 | COc1cc(/C=C/C(=O)c2ccc(Nc3nc(Nc4ccc(F)cc4)nc(Nc4ccc(Cl)cc4)n3)cc2)cc(OC)c1OC | 62.2% (inactive)
21 | Cc1cc(NCc2cc(Nc3ccnc4cc(Cl)ccc34)ccc2F)nc(Cl)n1 | 36.2% (inactive)
22 | COc1cc(CCC[P+](c2ccccc2)(c2ccccc2)c2ccccc2)cc2c1OCO2 | 13.2% (inactive)
23 | CC(=O)C(C)Cc1cc2c(cc1C)C(C)(C)CCC2(C)C (configuration not stated) | 85.3% (inactive)
24 | CCCCCc1nc2c(c3c1CCCC3)CCCC2 | 44.6% (inactive)

system: A549/ATCC NSCLC; assay: as above; conditions: 10 µM unless noted

Row | SMILES | growth
25 | CCN(CC)CCCC(C)Nc1c2ccc(Cl)cc2nc2ccc(O)cc12 (configuration not stated) | 24.4% (inactive)
26 | Cc1ccc(-c2cc3c(cc2O)C2CCCCC2(N2CCOCC2)O3)cc1 (configuration not stated) | 96.1% (inactive)
27 | CNC(=O)NCC1OC(n2cnc3c(NC(=O)Nc4ccccc4)ncnc32)C(O[Si](C)(C)C(C)(C)C)C1CC(=O)N(C)OC (configuration not stated) | 2.06% (active)
28 | COc1cc(/C=C/C(=O)c2cccc(-n3cc(-c4ccccc4)[nH]c3=O)c2)ccc1O | 66.7% (inactive)
29 | CC(=O)OC1CCC2(C)C(=CC3C4CCC(=O)C4(C)CCC32)C1 (configuration not stated) | 101% (inactive)
30 | O=C(Nc1ccccc1-c1nc2ccccc2c(=O)[nH]1)c1cc2ccccc2[nH]1 | 87.6% (inactive)
31 | CC(=O)OC[C@H]1OC(Sc2sc(C(=O)c3ccc(Br)cc3)c(N)c2-c2nc3ccccc3s2)[C@H](OC(C)=O)[C@@H](OC(C)=O)[C@@H]1OC(C)=O (some centres not stated) | 71.5% (inactive)
32 | O=C(COc1ccc(/C=C2\Oc3ccccc3C2=O)cc1)c1ccc(Cl)cc1 | 112% (inactive)
33 | C=CC(=O)Nc1cccc(Oc2nccc(Nc3nnc(C4CC4)s3)n2)c1 | 103% (inactive)
34 | O=C(NC(CSSCC(NC(=O)c1ccccc1)C(=O)O)C(=O)O)c1ccccc1 (configuration not stated) | 104% (inactive)
35 | CC(C)(C)c1ccc(/C=C/C(=O)Nc2ccc(O)cc2)cc1 | 64.6% (inactive)
36 | CCOc1c(C#N)nnc2c(C#N)c(NC(=O)c3ccccc3)nn12 | 95% (inactive)
37 | COc1ccc(N=C(c2ccccc2)C2C(=O)c3ccccc3C2=O)cc1 | 93.6% (inactive)
38 | COc1ccc(-c2nc(SCCC(C)C)nc(N/N=C\c3ccccc3O)c2C#N)cc1 | 78.2% (inactive)
39 | CN(Cc1cnc2nc(N)nc(N)c2n1)c1ccc(C(=O)N[C@@H](CCc2nn[nH]n2)c2nn[nH]n2)cc1 | 22.9% (inactive)
40 | C[C@]12CC[C@@H]3c4cc(OC(F)F)c(O)cc4CC[C@H]3[C@@H]1CC[C@@H]2OS(N)(=O)=O | 31.3% (inactive)
41 | C[C@H](NC(=O)[C@@H]1CSSC[C@@H](NC(=O)c2nc3ccccc3cc2O)C(=O)NCC(=O)N1C)c1ccccc1 | 42.9% (inactive)
42 | C=CCOC1=CC(=O)c2ccccc2C1=O | 91.4% (inactive)
43 | O=C(NCCc1ccc(O)c(O)c1)C12CC3CC(CC(C3)C1)C2 | 105% (inactive)

Row | SMILES | growth
44 | COc1ccc2c(c1)O/C(=C\c1cccc(OCC(=O)Nc3nc4ccccc4s3)c1)C2=O | 95.8% (inactive)
45 | Cn1c(=O)c2c(nc(Cl)n2CCl)n(C)c1=O | 106% (inactive)
46 | Cc1cc(C)c2c(-c3nnc(N)s3)cc(=O)oc2c1 | 104% (inactive)
47 | O=c1[nH][n+](-c2ccc(Cl)cc2)no1 | 62.1% (inactive)
48 | COC1=CC(=O)C[C@@H](C)[C@]12Oc1c(Cl)c(OC)cc(OC)c1C2=O | 97.5% (inactive)
49 | Cc1cc(Cl)nc(NCc2cc(Nc3ccnc4cc(Cl)ccc34)ccc2F)n1 | 58.5% (inactive)
50 | c1ccc2c(c1)nc(CN1CCOCC1)n1cc(N3CCCC3)nc21 | 87.5% (inactive)
51 | O=Cc1c[nH]c2ccc(-c3csc4ccccc34)cc12 | 48.1% (inactive)
52 | N#C/C(=C\c1ccc2c(c1)OCO2)n1nnc2cc(F)c(F)cc21 | 79% (inactive)
53 | N#Cc1c(N2CCNCC2)nc2sc3cc(Cl)c(Cl)cc3n2c1=N | 108% (inactive)
54 | CN(C)c1ccc(-c2cc(-c3ccc(Nc4nc(Nc5ccc(Cl)cc5)nc(Nc5ccc(Cl)cc5)n4)cc3)no2)cc1 | 23.1% (inactive)
55 | CNc1ccc(NC)c2c1C(=O)c1ccccc1C2=O | 100% (inactive)
56 | NC(=N\N=C/c1ccccc1[N+](=O)[O-])/C(N)=N\N=C/c1ccccc1[N+](=O)[O-] | 114% (inactive)
57 | C#Cc1cccc(NC(=O)c2ccc(NC(=O)CCl)cc2)c1 | 59.1% [8.25 µM] (inactive)
58 | COc1cc(/C=C/C(=O)c2ccc(Nc3nc(Nc4ccc(F)cc4)nc(Nc4ccc(Cl)cc4)n3)cc2)cc(OC)c1OC | 53.1% (inactive)
59 | Cc1cc(NCc2cc(Nc3ccnc4cc(Cl)ccc34)ccc2F)nc(Cl)n1 | 56.7% (inactive)
60 | COc1cc(CCC[P+](c2ccccc2)(c2ccccc2)c2ccccc2)cc2c1OCO2 | 73.2% (inactive)
61 | CC(=O)C(C)Cc1cc2c(cc1C)C(C)(C)CCC2(C)C (configuration not stated) | 79.2% (inactive)
62 | CCCCCc1nc2c(c3c1CCCC3)CCCC2 | 72.6% (inactive)

From PubChem BioAssay (NCI)
